Experimental findings from PubChem BioAssay (Tox21) are described below.

Several values for one entry are separate records, joined by “and”; a condition that tells them apart may be missing. Equal entries are not always repeated. Unmarked numbers belong to inactive results. Results filed as inconclusive are left out. Activity calls are given as the source filed them. Unless noted, the call rests on the fitted dose curve; in most records, active means well fitted curve in the direction sought with a large enough effect in the repeat runs; inconclusive means weak or mixed curves; inactive means no such curve, though single readings can be large; an effect the other way counts as inactive or inconclusive.

Experiment [1] in a line: A CellTox Green Cytotoxicity Assay to monitor cytotoxicity in HepG2 cells - 0 hour (AID 1224882). Further: nearly all actives have a fitted effect of over 35% in size. Put shortly: (§1)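 Cytotoxicity was tracked as dead-cell DNA fluorescence in HepG2 cells treated with test compounds at 37 C; each time-point value comes from one kinetic series spanning 0, 8, 16, 24, 32 and 40 h.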
Experiment [2] is described as follows: A CellTox Green Cytotoxicity Assay to monitor cytotoxicity in HepG2 cells - 32 hour (AID 1224883). Further: nearly all actives have a fitted effect of over 50% in size. Put shortly: as §1
Experiment [3] in a line: qHTS RealTime-Glo MT Cell Viability Assay in HEK293 cells - 24 hour (AID 1224886). Further: nearly all actives have a fitted effect of over 50% in size. Further: potency means the concentration at half of the fitted maximal effect. On activity change, negative = cytotoxicity: top concentration of the series differs between compounds. Put shortly:
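Tox21 10K qHTS, HEK293, 600 cells/well, RealTime-Glo reagent co-dispensed with cells; 5 h preincubation, compound by pintool, 37 C, luminescence at 0–40 h.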
On the technique in general: Quantitative high-throughput screening tests each substance at several concentrations.

Experiment [4] is described as follows: qHTS RealTime-Glo MT Cell Viability Assay in HEK293 cells - 8 hour (AID 1224887). Further: top concentration of the series differs between compounds; nearly all actives have a fitted effect of over 50% in size. An outline of the steps: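 Kinetic, non-lysing viability readout. Seed HEK293 (600/well) with reagent, incubate 5 h at 37 C/5% CO2, pin 23 nL compound in DMSO, incubate at 37 C, read luminescence at 0, 8, 16, 24, 32, 40 h.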
The nature of experiment [5]: A CellTox Green Cytotoxicity Assay to monitor cytotoxicity in HEK293 cells - 16 hour (AID 1224888). Further: nearly all actives have a fitted effect of over 35% in size. Put shortly:
(§2)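 Real-time, in one plate: 600 HEK293 cells/well with dead-cell DNA dye, pinned compound after 5 h, 37 C incubation over 40 h; viable cells give no appreciable fluorescence.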

Experiment [6] is described as follows: qHTS RealTime-Glo MT Cell Viability Assay in HepG2 cells - 0 hour (AID 1224889). Further: nearly all actives have a fitted effect of over 50% in size. Put shortly:
(§3)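 Cells + NanoLuc/prosubstrate dispensed (600 cells/well) → 5 h at 37 C/5% CO2 → compounds in DMSO transferred → 40 h incubation at 37 C, luminescence read at 0, 8, 16, 24, 32, 40 h.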

Experiment [7] can be described thus: A CellTox Green Cytotoxicity Assay to monitor cytotoxicity in HepG2 cells - 8 hour (AID 1224890). Further: nearly all actives have a fitted effect of over 45% in size. Put shortly:
as §1

Experiment [8] in a line: qHTS assay to identify small molecule antagonists of the estrogen receptor alpha (ER-alpha) signaling pathway using the BG1 cell line in the presence of 0.1 nM 17-beta-estradiol - cell viability counter screen (AID 1259241). Further: nearly all actives have a fitted effect of over 40% in size. An outline of the steps:
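VM7Luc4E2 cells (endogenous full-length ER-alpha, 4xERE-luciferase), cultured 5 days in charcoal-stripped serum, exposed to compounds with 0.1 nM 17beta-estradiol (final) for 22 hr at 37C. Viability read in same wells as live-cell protease fluorescence after 30 min.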

A short description of experiment [9]: qHTS assay to identify small molecule antagonists of the androgen receptor (AR) signaling pathway using the MDA cell line in the presence of 0.5 nM R1881 - cell viability counter screen (AID 1259242). Further: nearly all actives have a fitted effect of over 45% in size. An outline of the steps: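 Cells seeded at 3,000/well and allowed 5 hr at 37C, 0% CO2 before compound transfer and R1881 (0.5 nM final) addition; 16 hr later, live-cell protease fluorescence indicated cytotoxicity.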

Experiment [10] in a line: qHTS assay to identify small molecule phospholipidosis (PLD) inducers (AID 1259344; active means well fitted curve in the direction sought with a large enough effect; an effect the other way counts as inactive or inconclusive). An outline of the steps: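 Read-out is LipidTOX Red fluorescence (ex 595/em 615) imaged in HepG2 cells after 24 h compound exposure at 37 C, with Hoechst nuclear counterstain (ex 352/em 461) allowing per-cell normalisation.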
A short description of experiment [11]: qHTS assay to identify small molecule HDAC inhibitors (AID 1259364).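 Further: wild-type HCT-116 cells with endogenous class I/II HDAC activity; top concentration of the series differs between compounds; nearly all actives have a fitted effect of over 45% in size.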 Put shortly:
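HCT-116 wt cells, 1,500/well, overnight attach. Compounds (DMSO) 2 h, 37 °C. HDAC-Glo I/II, 30 min RT. Luminescence.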

Experiment [12] is described as follows: qHTS assay to identify small molecule HDAC inhibitors - cell viability counter screen (AID 1259365). Put shortly: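 Wild-type HCT-116 cells, 1,500/well, cultured overnight, then compound-treated 2 h at 37 C. Viability measured as ATP luminescence with CellTiter-Glo after 30 min at room temperature.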
Experiment [13] is described as follows: qHTS assay to identify small molecule agonists of the sonic hedgehog signaling (Shh) pathway - cell viability counter screen (AID 1259366). Further: nearly all actives have a fitted effect of over 50% in size. Further: potency means the concentration at half of the fitted maximal effect. An outline of the steps:
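NIH/3T3-derived Gli1-Luc reporter cells, 2,000 per well, received compound after 4 h and were treated about 23 h at 37C. Viability measured in the same wells by CellTiter-Fluor fluorescence after 1 h.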

Experiment [14] can be described thus: qHTS assay to identify small molecule antagonists of the sonic hedgehog signaling (Shh) pathway - cell viability counter screen (AID 1259367). Further: nearly all actives have a fitted effect of over 55% in size. Further: potency means the concentration at half of the fitted maximal effect. An outline of the steps:
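Fluorescence read-out (CellTiter-Fluor, 1 hr at 37C) taken after 23 hr compound treatment of 3T3 Gli1-Luc cells stimulated with conditioned medium. Cells were seeded at 2,000 per well and pre-incubated 4 hr.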

Experiment [15] in a line: qHTS assay to identify small molecule agonists of the sonic hedgehog signaling (Shh) pathway (AID 1259368; calls by dose curve;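 further: NIH/3T3-derived 3T3Gli1-Luc cells carrying a stable Gli1-driven firefly luciferase reporter; series mostly up to about 92 µM; nearly all actives have a fitted effect of over 15% in size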). An outline of the steps:
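Following a 24 hr incubation with DMSO-dissolved compounds at 37 C, 5% CO2, Gli1-Luc NIH/3T3-derived cells received luciferase reagent for 30 min at room temperature prior to luminescence measurement.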

A short description of experiment [16]: qHTS assay to identify small molecule antagonists of the sonic hedgehog signaling (Shh) pathway (AID 1259369; calls by dose curve; further: nearly all actives have a fitted effect of over 45% in size; further: potency means the concentration at half of the fitted maximal effect). Put shortly: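 Read-out is luminescence from a firefly luciferase gene controlled by the Gli1 response element, in 3T3Gli1-Luc cells pre-incubated 4hr then exposed to compounds and conditioned medium for 24hr.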
Experiment [17] can be described thus: A CellTox Green Cytotoxicity Assay to monitor cytotoxicity in HEK293 cells - 8 hour (AID 1224884). Further: nearly all actives have a fitted effect of over 35% in size. Put shortly: as §2
Experiment [18] in a line: qHTS RealTime-Glo MT Cell Viability Assay in HepG2 cells - 16 hour (AID 1224885). Further: nearly all actives have a fitted effect of over 50% in size. Put shortly: as §3
In experiment [19] the target is Androgen receptor (Homo sapiens) (UniProt P10275). Nature of the experiment: qHTS assay to identify small molecule antagonists of the androgen receptor (AR) signaling pathway using the MDA cell line in the presence of 0.5 nM R1881 (AID 1259243). Further: nearly all actives have a fitted effect of over 50% in size. An outline of the steps: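 Luminescence from an AR/GR-responsive MMTV-luciferase construct in MDA-kb2 breast carcinoma cells, read 30 min after ONE-Glo, following 16 hr co-treatment with compounds and 0.5 nM R1881.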
Androgen receptor (Homo sapiens), sequence (P10275 whole entry, looked up): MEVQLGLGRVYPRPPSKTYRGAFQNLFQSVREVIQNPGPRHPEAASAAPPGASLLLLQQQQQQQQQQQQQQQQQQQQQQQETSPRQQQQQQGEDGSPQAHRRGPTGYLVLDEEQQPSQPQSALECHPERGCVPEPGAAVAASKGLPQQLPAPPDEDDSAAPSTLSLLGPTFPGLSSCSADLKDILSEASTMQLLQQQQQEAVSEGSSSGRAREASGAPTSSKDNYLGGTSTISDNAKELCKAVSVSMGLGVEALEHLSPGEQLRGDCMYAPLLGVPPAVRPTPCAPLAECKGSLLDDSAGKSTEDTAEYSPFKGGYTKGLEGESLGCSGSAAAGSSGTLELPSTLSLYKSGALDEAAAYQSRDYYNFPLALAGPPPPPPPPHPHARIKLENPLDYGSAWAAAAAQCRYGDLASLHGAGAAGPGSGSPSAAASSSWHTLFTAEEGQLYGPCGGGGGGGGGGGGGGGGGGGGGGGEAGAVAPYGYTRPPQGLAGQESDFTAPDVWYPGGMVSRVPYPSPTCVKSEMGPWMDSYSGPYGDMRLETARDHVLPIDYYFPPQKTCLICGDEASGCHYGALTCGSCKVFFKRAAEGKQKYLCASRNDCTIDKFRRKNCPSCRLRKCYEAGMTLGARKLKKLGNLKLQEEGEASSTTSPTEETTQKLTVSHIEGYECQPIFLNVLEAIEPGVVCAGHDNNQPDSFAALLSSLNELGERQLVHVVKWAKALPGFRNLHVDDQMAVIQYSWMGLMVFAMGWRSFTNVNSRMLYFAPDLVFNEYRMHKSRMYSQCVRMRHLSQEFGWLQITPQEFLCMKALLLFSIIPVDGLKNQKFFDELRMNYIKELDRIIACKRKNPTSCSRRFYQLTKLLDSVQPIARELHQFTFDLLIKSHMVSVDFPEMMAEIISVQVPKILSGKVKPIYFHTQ

In experiment [20] the target is Estrogen receptor (Homo sapiens) (UniProt P03372). Nature of the experiment: qHTS assay to identify small molecule antagonists of the estrogen receptor alpha (ER-alpha) signaling pathway using the BG1 cell line in the presence of 0.1 nM 17-beta-estradiol (AID 1259244). Further: nearly all actives have a fitted effect of over 50% in size. Put shortly: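 Luciferase signal from VM7Luc4E2 ERE-reporter cells, co-dosed with test compound and 0.1 nM final 17beta-estradiol for 22 h, read with ONE-Glo.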
Estrogen receptor (Homo sapiens), sequence (P03372 whole entry, looked up): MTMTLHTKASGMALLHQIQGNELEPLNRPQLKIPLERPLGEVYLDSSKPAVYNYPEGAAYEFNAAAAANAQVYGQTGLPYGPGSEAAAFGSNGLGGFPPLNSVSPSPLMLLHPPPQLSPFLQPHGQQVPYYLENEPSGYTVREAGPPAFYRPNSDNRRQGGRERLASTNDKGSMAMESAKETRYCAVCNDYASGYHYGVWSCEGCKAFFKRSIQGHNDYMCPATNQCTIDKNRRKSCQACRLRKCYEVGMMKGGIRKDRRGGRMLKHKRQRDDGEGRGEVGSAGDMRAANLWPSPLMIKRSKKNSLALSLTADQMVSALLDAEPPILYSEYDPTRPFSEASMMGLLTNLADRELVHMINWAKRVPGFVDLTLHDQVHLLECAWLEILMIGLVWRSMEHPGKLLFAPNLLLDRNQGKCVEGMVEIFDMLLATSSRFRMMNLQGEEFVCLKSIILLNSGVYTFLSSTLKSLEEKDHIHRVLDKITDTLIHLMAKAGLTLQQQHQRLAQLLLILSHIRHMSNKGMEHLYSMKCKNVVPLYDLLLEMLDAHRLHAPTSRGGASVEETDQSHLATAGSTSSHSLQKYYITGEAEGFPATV
On the % scale 0 is the no-effect control and ±100 the full control effect.

Consider `Oc1ccc(C(O)CNCCCCCCNCC(O)c2ccc(O)c(O)c2)cc1O` (centres undefined), for which the Potency entry in [1], in experiment [2], in experiment [3], in experiment [4], in experiment [5] and in experiment [6] was “inactive” each time. Further, the Potency result in [7], in [8], in experiment [9], in experiment [10], in [11] and in experiment [16] was “inactive” each time. Besides, the result in experiment [12] and in experiment [15] was inactive. Moreover, the Potency is 8.41 µM (active) in experiment [13] and 29.8 µM (active) in experiment [14].
On to `O=C(C(=O)c1ccc(Br)cc1)c1ccc(Br)cc1`, for which the cytotoxicity increase in experiment [2] was -9.52% [at 15.8 µM]; in [17], 6.57% [at 15.8 µM]; in [7], -4.98% [at 15.8 µM]. Further, the activity change, negative = cytotoxic in experiment [18] is -1.79% [at 15.8 µM]. The activity change, negative = cytotoxicity is 5.88% [at 15.8 µM] in experiment [3]; 2.33% [at 15.8 µM] in experiment [4]; -3.46% [at 15.8 µM] in [6]; -6.61% [at 19 µM] in experiment [8]; -0.456% [at 19 µM] in experiment [12]. Besides, the activity change in [5] was 0.498% [at 15.8 µM, stronger effect = higher value]; in experiment [15], -0.0641% [at 18.9 µM]. In addition, the viability change, negative = cytotoxic is -1.93% [at 19 µM] in [9] and -13.1% [at 19 µM] in experiment [14]. The activity, negative = inhibition in [19] was 66.2% [at 19 µM]. The activity change, negative = inhibition in experiment [11] was 4.75% [at 19 µM]. Also, the Potency in [16] is 6.78 µM (active).
On to `CCN(CC)CCOc1ccc2c(c1)C(=O)c1cc(OCCN(CC)CC)ccc1-2`, for which the Potency entry in experiment [1], in [17], in experiment [18], in experiment [4], in experiment [5] and in experiment [6] was “inactive” throughout. In addition, the Potency result in [7], in experiment [8], in experiment [11], in [14] and in experiment [16] was “inactive” in each case. Further, the Potency in experiment [3] was 10.7 µM (active). Moreover, the molecule was called inactive in [12] and in experiment [15].
For `Cn1sccc1=O`, the Potency entry in [1], in experiment [17], in [18], in experiment [4], in [5] and in experiment [6] was “inactive” throughout. Moreover, the Potency entry in experiment [7], in [8], in experiment [9], in [20] and in experiment [11] was “inactive” each time. Besides, the molecule was classed as inactive in [12] and in experiment [15]. Besides, the Potency is 48.6 µM (active) in experiment [13]; 12.2 µM (active) and 3.06 µM (active) in experiment [16].
Turning to `CCCCc1cc2ccccc2c(OCCN(C)C)n1`, the Potency result in [1], in experiment [18], in experiment [4], in experiment [5], in experiment [6] and in [7] was “inactive” each time. For the same molecule, the Potency entry in [8], in [9], in experiment [11], in [13] and in experiment [14] was “inactive” throughout. Besides, the molecule was classed as inactive in experiment [12] and in experiment [15].
On to `OCCC1CCCCN1` (centres undefined), for which the Potency result in [1], in experiment [2], in experiment [3], in experiment [4], in experiment [5] and in experiment [6] was “inactive” throughout. The Potency result in [7], in experiment [8], in experiment [9], in experiment [20], in experiment [11] and in experiment [13] was “inactive” in each case. Moreover, the Potency result in experiment [14] and in [16] was “inactive” in each case. Besides, the result in [12] and in [15] was inactive.
As to `O=C(O)Cn1c(C(=O)Nc2nc(-c3ccccc3Cl)cs2)cc2ccccc21`, the Potency result in experiment [1], in [2], in experiment [18], in experiment [4], in experiment [5] and in experiment [7] was “inactive” each time. Also, the Potency result in experiment [8], in experiment [9], in experiment [20], in [10], in experiment [11] and in experiment [13] was “inactive” throughout. Besides, the Potency result in [16] was “inactive”. Further, the result in [12] and in experiment [15] was inactive.
`CN(C)CC/C=C1\c2ccccc2COc2ccccc21`: the Potency entry in experiment [1], in experiment [17], in experiment [18], in experiment [4], in experiment [5] and in experiment [6] was “inactive” in each case. Moreover, the Potency result in experiment [7], in experiment [8], in [9], in [10], in experiment [11] and in [14] was “inactive” each time. Besides, the result in experiment [12] and in experiment [15] was inactive.
